For 6 compounds, growth results are on record in PubChem BioAssay (NCI).

Test systems include DU-145 prostate; K-562 leukemia; MALME-3M melanoma; MDA-MB-231 breast; RXF 393 renal; SF-268 CNS; SF-295 CNS; SF-539 CNS; UACC-257 melanoma; M14 melanoma; HCT-15 colon; HT29 colon; SNB-75 CNS; SNB-19 CNS; U251 CNS; PC-3 prostate; SK-MEL-5 melanoma; UACC-62 melanoma; LOX IMVI melanoma; SK-MEL-28 melanoma.
Assay in all cases: NCI-60 one-dose screen, 48 h (100 = growth as untreated, 0 = no growth, -100 = all killed)
What all share (settings): 10 µM unless noted

The structures appear in SMILES notation. This is part of a sample that, as a whole, favours compounds with a hit. Of some 83,000 tested, about 20% had one in any assay.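 Treatment: one concentration, 48 hours, 96-well format. Scoring: percent growth, with anything below 10 considered active.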 A number with no mark means an inactive call. Active and inactive are the calls of the source.

`C=C(C)[C@@H]1CC[C@]2(C(=O)OC)CC[C@]3(C)[C@H](CC[C@@H]4[C@@](C)(CCc5nn[nH]n5)[C@H](C(=C)C)CC[C@]43C)[C@@H]12`: the growth was 0.51% [100 µM] (active) with DU-145 prostate; 14.5% [100 µM] with K-562 leukemia; -52% [100 µM] (active) in the test on MALME-3M melanoma; -76.9% [100 µM] (active) in the test on MDA-MB-231 breast; -78.3% [100 µM] (active) in the test with RXF 393 renal; -23.1% [100 µM] (active) with SF-268 CNS. In addition, the growth in the test on SF-295 CNS was -35.2% [100 µM] (active); in the test with SF-539 CNS it was -65% [100 µM] (active); in the test on UACC-257 melanoma it was -5.16% [100 µM] (active); in the test with M14 melanoma, -9.37% [100 µM] (active); in the test on HCT-15 colon it was 6.32% [100 µM] (active); in the test on HT29 colon it was -16.1% [100 µM] (active). Further, the growth in the test with SNB-75 CNS is -77.8% [100 µM] (active); with SNB-19 CNS it was -5.69% [100 µM] (active); in the test with U251 CNS it was -26.5% [100 µM] (active); in the test with PC-3 prostate it was 5.02% [100 µM] (active); in the test with SK-MEL-5 melanoma it was -73.7% [100 µM] (active); in the test on UACC-62 melanoma it was -72.8% [100 µM] (active). The growth with LOX IMVI melanoma was -90.9% [100 µM] (active); in the test with SK-MEL-28 melanoma it was -63% [100 µM] (active).

With `CN(C)c1cc(NN=C(c2ccc(O)cc2)c2ccc(O)cc2)c([N+](=O)[O-])cc1[N+](=O)[O-]`, the growth with DU-145 prostate is 96.8%; in the test on K-562 leukemia, 118%; in the test with MALME-3M melanoma, 153%; with MDA-MB-231 breast it was 81.8%; in the test on RXF 393 renal it was 0.652% (active); in the test with SF-268 CNS it was 81.5%. Moreover, the growth in the test on SF-295 CNS is 79.3%; in the test on SF-539 CNS, 74.9%; with UACC-257 melanoma, 25.1%; in the test with M14 melanoma it was 48.2%; in the test on HCT-15 colon, 46.4%; in the test on HT29 colon, 114%. Moreover, the growth with SNB-75 CNS is 98%; with SNB-19 CNS it was 67.7%; in the test on U251 CNS, 70.8%; in the test on PC-3 prostate, 87.8%; in the test with SK-MEL-5 melanoma, 26%; in the test on UACC-62 melanoma, 71.7%. Also, the growth with LOX IMVI melanoma is 43.7%; in the test with SK-MEL-28 melanoma it was 81.5%.

For the compound `C#CC(OC(=O)N(C)C)(c1ccccc1)c1ccc(F)cc1` (stereo not given), the growth is 105% with DU-145 prostate; 120% in the test on K-562 leukemia; 142% in the test on MALME-3M melanoma; 101% with MDA-MB-231 breast; 87.7% in the test with RXF 393 renal; 91.1% with SF-268 CNS. Besides, the growth in the test on SF-295 CNS is 115%; in the test with SF-539 CNS it was 107%; with UACC-257 melanoma it was 87.8%; with M14 melanoma it was 129%; in the test with HCT-15 colon, 94.8%; with HT29 colon it was 116%. For the same compound, the growth is 93% with SNB-75 CNS; 120% with SNB-19 CNS; 94.8% in the test with U251 CNS; 102% in the test on PC-3 prostate; 112% in the test on SK-MEL-5 melanoma; 86.2% in the test with UACC-62 melanoma. For the same compound, the growth was 78.3% in the test on LOX IMVI melanoma and 96.5% with SK-MEL-28 melanoma.

Consider `CCOC(=O)n1cc(C2=C(c3ccc(OC)c(OC)c3)COC2=O)c2ccccc21`, for which the growth is -7.55% (active) in the test with DU-145 prostate; 9.56% (active) in the test on K-562 leukemia; 45% in the test with MALME-3M melanoma; 13.5% in the test on MDA-MB-231 breast; -4.89% (active) in the test on RXF 393 renal; 28.2% in the test with SF-268 CNS. Also, the growth with SF-295 CNS was 16.2%; in the test with SF-539 CNS, -15% (active); in the test on UACC-257 melanoma it was 91.2%; with M14 melanoma, 54.6%; in the test on HCT-15 colon it was 7.9% (active); with HT29 colon it was 1.19% (active). Besides, the growth in the test on SNB-75 CNS was 13.9%; in the test on SNB-19 CNS, 32.6%; in the test on U251 CNS, 23.6%; in the test with PC-3 prostate, 12%; in the test on SK-MEL-5 melanoma, -38.9% (active); with UACC-62 melanoma, 32.9%. Also, the results for the growth in the test with LOX IMVI melanoma and in the test with SK-MEL-28 melanoma were 39.1% and 63.8%, respectively.

Consider `N#C/C(=C(/O)CCCO)c1nc2ccccc2c(=O)[nH]1`, for which the growth in the test with DU-145 prostate was 102%; with K-562 leukemia, 102%; with MALME-3M melanoma it was 90.3%; in the test with MDA-MB-231 breast it was 98.5%; with RXF 393 renal, 87.5%; with SF-268 CNS, 112%. For the same compound, the growth in the test on SF-295 CNS is 150%; in the test with SF-539 CNS, 97.2%; in the test on UACC-257 melanoma it was 93.9%; in the test on M14 melanoma, 105%; in the test with HCT-15 colon, 103%; in the test on HT29 colon it was 108%. Moreover, the growth is 80.6% in the test on SNB-75 CNS; 105% in the test with SNB-19 CNS; 103% in the test with U251 CNS; 92.9% with PC-3 prostate; 107% in the test on SK-MEL-5 melanoma; 96% in the test on UACC-62 melanoma. Further, the growth was 98% in the test with LOX IMVI melanoma and 110% in the test on SK-MEL-28 melanoma.

As to `O=[N+]([O-])c1cc(CCl)ccc1OCCBr`, the growth in the test with DU-145 prostate is 95.7%; in the test on K-562 leukemia, 115%; in the test with MALME-3M melanoma it was 107%; in the test with MDA-MB-231 breast, 108%; in the test with RXF 393 renal it was 110%; with SF-268 CNS it was 101%. For the same compound, the growth was 99.7% in the test with SF-295 CNS; 97.9% in the test with SF-539 CNS; 105% in the test on UACC-257 melanoma; 98.3% with M14 melanoma; 91.1% in the test with HCT-15 colon; 96.7% with HT29 colon. Besides, the growth in the test with SNB-75 CNS was 86.6%; in the test on SNB-19 CNS it was 107%; with U251 CNS it was 101%; in the test on PC-3 prostate, 98.1%; in the test on SK-MEL-5 melanoma, 98.6%; in the test with UACC-62 melanoma, 96.8%. In addition, the growth is 95% with LOX IMVI melanoma and 110% in the test on SK-MEL-28 melanoma.
